# Measured values as given in PubChem BioAssay AID1476 (National Center for Advancing Translational Sciences (NCATS), 2009).
# Among all 200,000 compounds or so, about 4,500 (2.2%) were called active. Roughly 12% stayed inconclusive and do not appear here. Calls follow the shape of the dose curve; as a rule, active = well fitted inhibition curve with a large enough effect; inconclusive = small, poorly fitted or top-dose-only effect, or effect the other way; inactive = flat fitted curve, though single readings scatter. This excerpt belongs to a sample that is enriched for actives.
# Target: Cruzipain (Trypanosoma cruzi) (UniProt P25779)
# Test: qHTS Assay for Promiscuous and Specific Inhibitors of Cruzain (without detergent); also: nearly all actives have a fitted effect of over 40% in size;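 as to max response, negative = inhibition: plate controls were enzyme without inhibitor for no effect and buffer without enzyme for full effect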
# Conditions: purified cruzain, Z-FR-AMC fluorescence, no detergent
# Summary of the method: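 Purified cruzain at 1.5 nM, pre-incubated 15 min with compound at room temperature in 100 mM sodium acetate pH 5.5, 5 mM DTT, 0.00005% Triton X-100. Reaction started with 2 uM Z-FR-AMC; AMC fluorescence increase over 60 s gives rate.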
# Potency is read from the fitted curve at half-maximal effect.
# Cruzipain (Trypanosoma cruzi), sequence (P25779 123-467 limits assumed): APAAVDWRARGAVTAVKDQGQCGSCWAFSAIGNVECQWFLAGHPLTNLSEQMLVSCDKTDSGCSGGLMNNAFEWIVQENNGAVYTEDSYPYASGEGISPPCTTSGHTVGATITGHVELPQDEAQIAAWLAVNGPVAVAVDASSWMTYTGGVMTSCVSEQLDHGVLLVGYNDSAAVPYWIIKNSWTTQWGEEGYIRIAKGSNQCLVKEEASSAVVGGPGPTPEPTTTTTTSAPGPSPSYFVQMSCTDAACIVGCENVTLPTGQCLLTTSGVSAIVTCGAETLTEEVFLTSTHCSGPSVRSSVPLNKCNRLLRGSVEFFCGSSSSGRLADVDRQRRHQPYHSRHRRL
SMILES,"max response, negative = inhibition",Potency
N#Cc1ccccc1Cn1cnc2nc3c(cc2c1=O)CCCC3,2.69% (inactive),
Cc1ccc(-c2nc(CS(=O)(=O)CC(=O)NCc3ccccc3Cl)c(C)o2)cc1,-2.75% (inactive),
CC(=O)c1ccc(NS(=O)(=O)c2ccc(-c3cc(C)no3)s2)cc1,-22.1% (inactive),
COc1cc2c(cc1OC)C(COc1ccc(F)cc1)N(C(=O)c1ccccc1F)CC2 (stereo not drawn),28.1% (inactive),
CCOc1ccccc1C1CC(c2cccc(NS(C)(=O)=O)c2)=NN1C(=O)c1ccccc1 (stereo not drawn),4.98% (inactive),
COc1cccc(CNC(=O)c2ccc3c(c2)sc2nc(-c4cccc(OC)c4)cn23)c1,-4.99% (inactive),
Cc1ccc(Cl)cc1NC(=O)CSc1nccn1C,1.47% (inactive),
CCOC(=O)c1c(NC(=O)C2CCN(S(=O)(=O)c3ccc(Cl)cc3)CC2)sc2c1CCCC2,,15.8 µM (active)
COc1ccc(NC(=O)Cn2nnc(C(=O)NCCc3ccc(OC)c(OC)c3)c2N)cc1,28.4% (inactive),
Cc1cc(C)c(NC(=O)Cn2c(SCC(=O)NCc3ccccc3)nc3ccccc32)c(C)c1,7.19% (inactive),
Cc1nc(NC(=O)CN(C)S(=O)(=O)c2ccc(Cl)cc2)sc1C,-3.63% (inactive),
O=C(NC1CCc2ccccc21)C12CN(Cc3ccccc3)CC1C(c1cccc([N+](=O)[O-])c1)=NO2 (stereo not drawn),,12.6 µM (active)
CCn1c(/C=N/NC(=O)c2ccc(OC)cc2)nc2ccccc21,-22.8% (inactive),
COc1ccc(CNC(=O)CSCc2nc(-c3ccccc3F)oc2C)cc1,-2.99% (inactive),
CCN(CC)C(=O)CSc1nc2ccccc2o1,,3.16 µM (active)
COc1ccccc1-c1cc(C(F)(F)F)nc(S(=O)(=O)CCCC(=O)Nc2cc(C)ccc2O)n1,-0.825% (inactive),
CCn1c(C)c(C)c2cc(C(=O)NCCc3cc(OC)ccc3OC)ccc21,3.29% (inactive),
COC(=O)c1nc2ccccc2s1,-9.6% (inactive),
O=C(c1cn(-c2ccccc2)nc1-c1cccnc1)N1CCCCC1,-0.942% (inactive),
CC(=O)c1sc(NC(=O)c2ccc(C)cc2)nc1C,-25% (inactive),

SMILES,"max response, negative = inhibition",Potency
CCOc1ccc(/C=N/NC(N)=S)cc1,-8.04% (inactive),
Cc1ccc(S(=O)(=O)N2CCC(C(=O)Nc3cc(C)ccc3C)CC2)cc1,10.8% (inactive),
COc1cc2c(cc1O)C(SC)=NC(C)(C)C2,-12.8% (inactive),
COc1ccccc1NC(=O)c1oc2ccccc2c1NC(=O)C(C)C,-10.9% (inactive),
CC(C)(C)C(=O)c1cnc(Nc2ccccc2)s1,-10.8% (inactive),
Fc1ccc2nc(Nc3nc4c(s3)CCCC4)sc2c1,,31.6 µM (active)
CCS(=O)(=O)c1ncc(N(Cc2ccc(F)cc2)Cc2ccco2)c(C(=O)Nc2cc(C)ccc2C)n1,-19.1% (inactive),
Cc1ccc(S(=O)(=O)N2CCC(Oc3ccc(-n4cnnn4)cc3)CC2)cc1,8.75% (inactive),
CCC(=O)N1CCc2cc(Br)cc(S(=O)(=O)Nc3ccc(C)cc3C)c21,-1.34% (inactive),
Cc1ccc(CNC(=O)CSc2c(C)cnc3c2c(=O)n(C)c(=O)n3C)cc1,-5.95% (inactive),
O=C(Cn1nc(Cc2cccnc2)c2ccccc2c1=O)N1CCN(c2ccccc2F)CC1,-3.19% (inactive),
CN(Cc1ccccc1)C(=O)c1cn(C)c2ccc(S(=O)(=O)N(C)C3CCCCC3)cc2c1=O,5.7% (inactive),
O=C(NCc1ccccc1)c1ccc2c(c1)nc1n2CCCCC1,-10.7% (inactive),
COc1ccccc1C1=Nc2cccc3cccc(c23)N1,,12.6 µM (active)
COc1ccc(NC(=S)NCc2cccs2)c(OC)c1,1.46% (inactive),
Cc1c(C2=CCN(S(=O)(=O)c3ccc(Cl)cc3)CC2)c2ccccc2n1C,,31.6 µM (active)
CCOc1cccc(C(=O)Nc2nnc(-c3cccs3)s2)c1,,15.8 µM (active)
Cc1ccc(Nc2c(-c3ccc(Cl)cc3)nc3sccn23)c(C)c1,,31.6 µM (active)
COc1cc(Br)cc2cc(S(=O)(=O)c3ccccc3)c(=O)oc12,-12.9% (inactive),
Cc1c(C(=O)N2CCCC2)oc2c1-c1nn(CC(=O)NCc3ccc(OC(C)C)cc3)cc1CC2,21.1% (inactive),

SMILES,"max response, negative = inhibition",Potency
CN(c1ccccc1)c1ccc(/C=c2\s/c(=C(/C#N)C(=O)C(C)(C)C)n(Cc3ccco3)c2=O)cc1,,3.16 µM (active)
Cc1cccc(C(=O)Nc2ccc(-c3nc4ncccc4o3)cc2C)c1,-6.61% (inactive),
Cc1cccc(-n2ccnc2SCC(=O)Nc2cccc3ccccc23)c1C,-4.61% (inactive),
COc1ccccc1C(=O)OCc1cc(=O)n2nc(-c3cccs3)sc2n1,-3.73% (inactive),
Nc1c(C(=O)NCc2ccccc2)nnn1Cc1cccc(Cl)c1,-27.5% (inactive),
O=C(CN1CCc2ccccc21)NC(c1ccccc1)c1ccccc1,,25.1 µM (active)
CN(C)CCNC(=O)/C(=C/c1cccc([N+](=O)[O-])c1)NC(=O)c1ccccc1,-6.18% (inactive),
Cc1noc(/C=C/N(C)C)c1S(=O)(=O)N1CCCC(C(=O)NCc2ccco2)C1 (stereo not drawn),14.2% (inactive),
Cc1ccc(CNC(=O)CCc2c(C)nn(-c3ccc(N4CCCC4)nn3)c2C)cc1,-1.47% (inactive),
Cc1ccc(-c2cc(C(=O)Oc3ccccc3Cl)no2)cc1C,0.973% (inactive),
Cc1ccc(C(=O)c2c(NC(=O)c3ccccc3)sc(C)c2C)cc1,-26.9% (inactive),
Cc1cc(C(=O)OCC(=O)N2c3ccccc3NC(=O)C2(C)C)c(C)n1-c1ccccc1,-5.2% (inactive),
CC(=C1C(=O)c2ccccc2C1=O)N1CCN(c2ccccn2)CC1,-6.99% (inactive),
CCc1ccc(Oc2coc3cc(OC(=O)c4cc5ccccc5oc4=O)ccc3c2=O)cc1,,3.98 µM (active)
Cn1c(=O)n(C)c2cc(NS(=O)(=O)c3ccc(F)cc3)ccc21,-10.1% (inactive),
Nc1nc(SCc2ccccc2Cl)n[nH]1,3.93% (inactive),
CCNc1ncc2ncc(=O)n(CCc3ccccc3)c2n1,5.65% (inactive),
COC(=O)c1ccc(CSc2nnc(NC(C)C)s2)cc1,5.53% (inactive),
